Among the data in PubChem BioAssay are composite z-score and z-score values, retold here.

Active and inactive are the calls of the source. Unless noted, how the calls were made is not given here.

Assay [1] in a line: compounds binding Alexa647 anti-His antibody – biochemical, small-molecule microarray, 635 nm fluorescence, artefact control for SMM control protein annotation, primary screen (AID 1128).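 Further: score merges feature fluorescence with signal-to-noise for each printed compound spot.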 As to conditions: higher = more signal.
The test system of assay [2] is Human papillomavirus type 1a E7 protein (residues 1-88). The assay can be described thus: HPV1a E7 small-molecule binders, primary screen, biochemical, small-molecule microarray, residues 1-88, 635 nm (AID 1129). Conditions: small-molecule microarray binding, fluorescence 635 nm; higher = more signal.
Assay [3] addresses Focal adhesion kinase 1 (Homo sapiens) (UniProt Q05397). The assay can be described thus: PTK2 protein binding on printed compound slides – biochemical, small-molecule microarray, 635/667 nm fluorescence, BSA, DTT, primary screen (AID 1130).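 Further: composite of spot emission at 667 nm and signal to noise over triplicate slides.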 Conditions: 635 nm fluorescence, higher = more signal.
The subject of assay [4] is Fibrinogen (Alexa647-labelled). The assay can be described thus: Alexa647-fibrinogen binding to printed small molecules – biochemical, small-molecule microarray, 635/667 nm fluorescence, artefact control for SMM control-protein annotation, profiling panel (AID 1131).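 Further: z-score merges 667 nm fluorescence with per-spot signal-to-noise over triplicate slides.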 Conditions: fibrinogen-A647 binding fluorescence, higher = more signal.
Assay [5] has as its target Follistatin (Homo sapiens) (UniProt P19883). Briefly: FST protein binding to printed compounds – biochemical, small-molecule microarray, 635/667 nm fluorescence, primary screen (AID 1132). As to conditions: 635 nm fluorescence, higher = more signal.
For assay [6], the target named is Fibroblast growth factor 2 (Homo sapiens) (UniProt P09038). Briefly: basic fibroblast growth factor binding to printed compounds – biochemical, small-molecule microarray, 635/667 nm fluorescence, primary screen (AID 1133). As to conditions: FGF2, fluorescence 635/667, higher = more signal.
A short description of assay [7]: JC-1 mitochondrial potential readout, lung cancer cells – cell-based, A549, JC-1 fluorescence, basal, 24 h, 100 nL, profiling panel (AID 1138).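 Further: A549 lung adenocarcinoma cells under basal conditions with no added stimulus; test concentration not given here.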 Conditions: higher = more signal.
The test system of another assay is Lefty1. The assay can be described thus: Lefty1 protein binding to printed compounds – biochemical, small-molecule microarray, 635/667 nm fluorescence, primary screen (AID 1139). Conditions: fluorescence 635/667, higher = more signal.
Assay [8] concerns wheat germ agglutinin (Triticum aestivum), Alexa647-labelled. The assay can be described thus: Alexa647-WGA lectin binding to printed small molecules – biochemical, small-molecule microarray, 635/667 nm fluorescence, artefact control for SMM control-protein annotation, profiling panel (AID 1140).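 Further: score merges 667 nm feature emission with signal to noise over triplicate slides.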 As to conditions: WGA-A647 binding, 635 nm fluorescence, higher = more signal.
In assay [9] the target is Luciferin 4-monooxygenase (Photinus pyralis) (UniProt P08659). Briefly: inhibition of purified Photinus pyralis luciferase – biochemical, luminescence, purified enzyme, 2006 set, primary screen (AID 1141).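 Further: cell-free assay with purified firefly luciferase at 100 ng per well in PBS; test concentration not given here.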 Conditions: purified firefly luciferase, SteadyGlo luminescence, 30 min; higher = more signal, called active from +8 up or from −8 down.
The subject of assay [10] is Wnt5a (protein binding on small-molecule microarray). Briefly: small molecules binding Wnt5a protein – biophysical, small-molecule microarray, 635/667 nm fluorescence, primary screen (AID 1142).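 Further: fluorescence read at 667 nm with signal to noise per printed feature.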 Conditions: 635 nm fluorescence, higher = more signal.
The nature of assay [11]: ATP-based viability of Huh7 replicon cells – cell-based, CellTiter-Glo luminescence, basal, 48 h, cytotoxicity control for HCV replication inhibitor project, primary screen (AID 1143).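 Further: Huh7 hepatoma cells carrying a hepatitis C replication reporter with no stimulus; test concentration not given here.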 Conditions: higher = more signal, called active from +8 up or from −8 down.
Assay [12] in a line: Pseudomonas biofilm growth suppression – PAO1 strain, BacTiter-Glo luminescence, LB-PBS, primary screen (AID 1144). As to conditions: P. aeruginosa PAO1 biofilm, 12 h, higher = more signal.
The nature of assay [13]: basal CRE-LacZ reporter activity in PC12 – cell-based, unstimulated, primary screen (AID 1145). Conditions: no forskolin, luminescence, 4.5 h, higher = more signal, called active from +8 up or from −8 down.
Assay [14] can be described thus: forskolin-driven CRE-LacZ activity in PC12 – cell-based, CRE-LacZ reporter, forskolin-stimulated, primary screen (AID 1146).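 Further: PC12 cells with 6xCRE LacZ reporter stimulated by forskolin 10 µM; beta-galactosidase reporter signal reflecting CREB driven transcription.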 As to conditions: luminescence, 4.5 h, higher = more signal, called active from +8 up or from −8 down.
Assay [15] has as its target Streptavidin (Streptomyces avidinii) (UniProt P22629). The assay can be described thus: compounds binding control protein streptavidin – biophysical, small-molecule microarray, 635/667 nm fluorescence, artefact control for SMM compound annotation, primary screen (AID 1147).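 Further: signal reflects streptavidin binding to arrayed compounds as a control protein.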 As to conditions: higher = more signal.
Assay [16] in a line: probe aInhba binding on compound microarray – biochemical, small-molecule microarray, 635/667 nm fluorescence, primary screen (AID 1148).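 Further: score merges 667nm spot fluorescence with signal-to-noise for antibody binding to printed compounds.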 As to conditions: higher = more signal.
For assay [17], the target named is Torsin-1A (Homo sapiens) (UniProt O14656). The assay can be described thus: TOR1A wild-type binding on microarray – cell lysate, small-molecule microarray, lysate, 635/667 nm, primary screen (AID 1149). Conditions: COS7 hTOR1A-WT lysate, 635 nm fluorescence, higher = more signal.
Assay [18] has the same target. The assay can be described thus: torsin A mutant lysate binding on microarrays – cell lysate, small-molecule microarray, COS7 lysate, 635/667 nm fluorescence, primary screen (AID 1150).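 Further: score pools 667 nm emission and signal to noise measuring lysate protein binding.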 Conditions: COS7 hTOR1A mutant lysate, 635 nm fluorescence, higher = more signal.
The test system of assay [19] is Sonic hedgehog protein (Shh). The assay can be described thus: Sonic hedgehog microarray binding compounds – biochemical, small-molecule microarray, 635/667 nm fluorescence, primary screen (AID 1151).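 Further: Shh protein binding to compounds spotted on small-molecule microarray slides; score combines spot fluorescence intensity with signal-to-noise across triplicate slides.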 Conditions: 635 nm fluorescence, higher = more signal.

Sequence of Torsin-1A (Homo sapiens) (O14656 whole entry, looked up): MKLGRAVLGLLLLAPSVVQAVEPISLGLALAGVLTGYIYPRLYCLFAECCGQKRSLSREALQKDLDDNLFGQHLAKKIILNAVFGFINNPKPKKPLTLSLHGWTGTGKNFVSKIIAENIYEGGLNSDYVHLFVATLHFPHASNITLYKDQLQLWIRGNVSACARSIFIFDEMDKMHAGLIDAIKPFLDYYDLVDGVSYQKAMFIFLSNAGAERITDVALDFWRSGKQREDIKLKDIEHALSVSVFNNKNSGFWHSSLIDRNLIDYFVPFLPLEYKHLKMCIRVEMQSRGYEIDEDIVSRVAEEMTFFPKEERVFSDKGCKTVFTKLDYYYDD
Sequence of Streptavidin (Streptomyces avidinii) (P22629 whole entry, looked up): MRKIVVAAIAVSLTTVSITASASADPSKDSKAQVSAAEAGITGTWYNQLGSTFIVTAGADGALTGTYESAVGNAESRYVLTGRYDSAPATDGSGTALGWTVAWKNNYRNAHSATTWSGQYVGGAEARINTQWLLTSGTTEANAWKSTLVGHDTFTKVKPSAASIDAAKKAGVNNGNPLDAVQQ
Sequence of Follistatin (Homo sapiens) (P19883 whole entry, looked up): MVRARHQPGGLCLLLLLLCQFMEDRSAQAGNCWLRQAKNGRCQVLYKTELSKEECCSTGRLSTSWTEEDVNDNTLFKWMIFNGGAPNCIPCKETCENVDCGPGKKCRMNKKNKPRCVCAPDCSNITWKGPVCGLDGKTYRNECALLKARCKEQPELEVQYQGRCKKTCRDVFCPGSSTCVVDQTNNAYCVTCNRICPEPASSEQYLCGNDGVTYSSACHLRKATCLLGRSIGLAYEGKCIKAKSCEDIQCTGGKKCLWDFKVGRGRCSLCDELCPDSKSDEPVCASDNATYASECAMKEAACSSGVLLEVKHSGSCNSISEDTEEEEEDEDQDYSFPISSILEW
Sequence of Fibroblast growth factor 2 (Homo sapiens) (P09038 whole entry, looked up): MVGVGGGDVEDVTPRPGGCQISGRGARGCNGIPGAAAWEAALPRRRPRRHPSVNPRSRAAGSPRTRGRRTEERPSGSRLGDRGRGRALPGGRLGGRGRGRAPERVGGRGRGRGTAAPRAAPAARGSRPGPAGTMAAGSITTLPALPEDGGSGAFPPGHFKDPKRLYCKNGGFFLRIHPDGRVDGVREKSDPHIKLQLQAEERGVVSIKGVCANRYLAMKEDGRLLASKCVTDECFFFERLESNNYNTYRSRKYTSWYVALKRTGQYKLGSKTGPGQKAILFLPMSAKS
Sequence of Focal adhesion kinase 1 (Homo sapiens) (Q05397 whole entry, looked up): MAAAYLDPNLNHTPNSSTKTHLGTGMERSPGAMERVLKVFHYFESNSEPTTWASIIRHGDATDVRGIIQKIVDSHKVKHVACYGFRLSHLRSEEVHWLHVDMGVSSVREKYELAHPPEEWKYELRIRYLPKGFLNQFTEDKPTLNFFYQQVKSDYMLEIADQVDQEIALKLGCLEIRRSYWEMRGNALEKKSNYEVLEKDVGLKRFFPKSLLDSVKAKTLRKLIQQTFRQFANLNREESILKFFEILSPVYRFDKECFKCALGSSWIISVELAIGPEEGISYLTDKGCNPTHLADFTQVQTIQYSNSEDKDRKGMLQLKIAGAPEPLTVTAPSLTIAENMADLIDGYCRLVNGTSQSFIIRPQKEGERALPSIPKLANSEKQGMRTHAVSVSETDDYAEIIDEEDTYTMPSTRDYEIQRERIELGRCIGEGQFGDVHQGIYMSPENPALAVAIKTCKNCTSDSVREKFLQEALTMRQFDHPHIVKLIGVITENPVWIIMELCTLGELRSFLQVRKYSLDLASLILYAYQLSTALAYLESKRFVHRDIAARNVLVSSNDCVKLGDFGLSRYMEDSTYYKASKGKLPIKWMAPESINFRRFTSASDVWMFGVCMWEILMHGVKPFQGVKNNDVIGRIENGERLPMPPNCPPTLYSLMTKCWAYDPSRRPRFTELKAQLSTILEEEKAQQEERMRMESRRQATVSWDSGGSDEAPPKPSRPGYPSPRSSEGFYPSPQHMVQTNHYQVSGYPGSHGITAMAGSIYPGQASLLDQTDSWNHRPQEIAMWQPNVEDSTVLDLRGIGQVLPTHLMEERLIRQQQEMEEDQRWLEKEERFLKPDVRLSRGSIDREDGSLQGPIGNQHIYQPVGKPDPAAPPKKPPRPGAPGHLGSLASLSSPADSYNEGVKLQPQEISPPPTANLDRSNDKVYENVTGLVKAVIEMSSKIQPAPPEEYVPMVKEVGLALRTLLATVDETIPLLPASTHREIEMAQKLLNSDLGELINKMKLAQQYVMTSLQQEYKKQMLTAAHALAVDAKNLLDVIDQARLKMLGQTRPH
Sequence of Luciferin 4-monooxygenase (Photinus pyralis) (P08659 whole entry, looked up): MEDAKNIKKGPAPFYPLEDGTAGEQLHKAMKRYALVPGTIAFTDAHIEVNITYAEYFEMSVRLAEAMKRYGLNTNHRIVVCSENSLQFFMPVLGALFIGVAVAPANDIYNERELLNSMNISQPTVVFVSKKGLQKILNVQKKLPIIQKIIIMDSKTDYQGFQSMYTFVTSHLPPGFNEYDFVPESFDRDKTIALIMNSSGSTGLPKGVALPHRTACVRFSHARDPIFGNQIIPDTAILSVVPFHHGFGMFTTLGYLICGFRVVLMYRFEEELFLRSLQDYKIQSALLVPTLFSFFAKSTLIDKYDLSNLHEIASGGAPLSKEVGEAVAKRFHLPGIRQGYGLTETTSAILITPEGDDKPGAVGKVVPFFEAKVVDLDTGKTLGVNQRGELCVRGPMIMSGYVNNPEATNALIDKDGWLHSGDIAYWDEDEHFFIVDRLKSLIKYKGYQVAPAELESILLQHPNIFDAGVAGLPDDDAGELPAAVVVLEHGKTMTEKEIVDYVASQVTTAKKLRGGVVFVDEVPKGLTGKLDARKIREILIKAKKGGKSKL

On to `CC[C@@H](O[Si](C#C[Si](C(C)C)(C(C)C)C(C)C)(C(C)C)C(C)C)c1cn([C@H](C)c2ccccc2)nn1`, for which the composite z-score was 0.176 in assay [1]; 0.57 in assay [2]; 0.0506 in [3]; -0.0116 in assay [4]; 0.548 in assay [5]; 0.335 in assay [6]. The composite z-score in the assay on Lefty1 was 0.573; in assay [8], 0.094; in assay [10] it was -0.026; in [15], 0.693; in assay [16], -0.0044; with Torsin-1A (Homo sapiens) [17] it was 0.398. The values for the composite z-score (with Torsin-1A (Homo sapiens) [18]; in [19]) were 0.458 and 0.634, respectively. Also, the z-score in assay [7] is -0.213; in [9] it was -0.268 (inactive); in assay [11] it was 0.428 (inactive); in assay [12] it was -0.0357 (inactive); in assay [13] it was -0.374 (inactive); in [14], 0.266 (inactive).
As to `N#Cc1ccc(NN2C(C(O)c3ccc(B(O)O)cc3)C=CC3CN(c4ccccc4)C(=O)C32)cc1` (stereo not given), the composite z-score is 0.48 in assay [1]; -0.633 in assay [2]; -0.508 in assay [3]; 0.529 in [4]; -0.0923 in [5]; -0.436 in [6]. The composite z-score in the assay on Lefty1 was -0.118; in assay [8] it was 0.485; in [10], -0.465; in assay [15] it was 0.287; in assay [16], -0.128; in the assay with Torsin-1A (Homo sapiens) [17], -0.0754. Moreover, the composite z-score was 0.103 in the assay with Torsin-1A (Homo sapiens) [18] and -0.944 in assay [19]. Besides, the z-score in assay [7] was -0.408; in [9] it was -1.24 (inactive); in assay [11] it was -0.0138 (inactive); in assay [12], -0.454 (inactive); in assay [13], -0.898 (inactive); in assay [14], -0.758 (inactive).
`C=CC[C@H](O)c1ccc(O)c(F)c1`: the composite z-score was -0.234 in [1]; -1.35 in assay [2]; -0.677 in [3]; -2.61 in assay [4]; -1.28 in assay [5]; -0.975 in [6]. The composite z-score in the assay on Lefty1 is -0.618; in assay [8], -0.318; in [10] it was -0.863; in assay [15] it was -1.39; in assay [16], -0.0429; with Torsin-1A (Homo sapiens) [17], -3.98. Also, the composite z-score was -1.66 with Torsin-1A (Homo sapiens) [18] and -1.11 in assay [19]. Moreover, the z-score is 0.414 in assay [7]; -0.857 (inactive) in [9]; -0.48 (inactive) in assay [11]; -0.955 (inactive) in [12]; -0.0392 (inactive) in assay [13]; -0.535 (inactive) in assay [14].
As to `C=CCNC(=O)[C@H]1[C@@H]2C(=O)O[C@@H](c3ccccc3)[C@@H](c3ccccc3)N2[C@@H](c2ccc(O)cc2)[C@]12C(=O)Nc1ccc(C#CCC(C(=O)OC)C(=O)OC)cc12`, the composite z-score is 2.01 in [1]; 1.08 in assay [2]; 0.144 in [3]; -0.078 in assay [4]; 0.636 in assay [5]; 0.497 in assay [6]. In addition, the composite z-score in the assay with Lefty1 is 0.0372; in assay [8], -0.0126; in [10], -0.223; in [15] it was -0.419; in assay [16], -0.0762; with Torsin-1A (Homo sapiens) [17] it was 0.685. Further, the composite z-score with Torsin-1A (Homo sapiens) [18] is 0.449; in assay [19], 0.414. The z-score is 0.243 in assay [7]; -1.37 (inactive) in assay [9]; 0.15 (inactive) in [11]; 0.278 (inactive) in assay [12]; -0.471 (inactive) in assay [13]; 0.0988 (inactive) in [14].
For `CC(C)(C)OC(=O)CC[C@]1(C(=O)N2CCOCC2)COC(c2ccc(OCCCO)cc2)=N1`, the composite z-score was 2.44 in assay [1]; 0.882 in assay [2]; 0.427 in assay [3]; 0.507 in assay [4]; -0.0198 in assay [5]; -0.225 in assay [6]. The composite z-score in the assay with Lefty1 was -0.692; in [8] it was 0.672; in assay [10] it was -0.278; in assay [15], -0.0376; in assay [16] it was 0.171; with Torsin-1A (Homo sapiens) [17], 0.701. The values for the composite z-score (with Torsin-1A (Homo sapiens) [18]; in assay [19]) were 1.48 and -0.447, respectively. Further, the z-score in assay [7] was 1.62; in assay [9], -1.06 (inactive); in assay [11], -0.107 (inactive); in assay [12], -0.367 (inactive); in [13], 1.34 (inactive); in assay [14], -0.841 (inactive).
In the case of `O=C1C[C@@](C(=O)NCC(F)(F)F)(c2ccc([N+](=O)[O-])cc2)[C@@H](c2ccc(CO)cc2I)N1CC12CC3CC(CC(C3)C1)C2`, the composite z-score in assay [1] was 1.31; in assay [2] it was 0.722; in assay [3], -0.0231; in [4] it was 0.93; in assay [5] it was 0.994; in assay [6] it was 1.34. Moreover, the composite z-score in the assay with Lefty1 is 1.22; in assay [8], 0.249; in assay [10], 0.437; in [15] it was 0.229; in [16] it was 0.0167; with Torsin-1A (Homo sapiens) [17] it was -0.286. Further, the composite z-score with Torsin-1A (Homo sapiens) [18] is -0.251; in [19], 1.53. The z-score is 1.73 in assay [7]; -0.251 (inactive) in assay [9]; -5.73 (inactive) in assay [11]; -1.44 (inactive) in [12]; 0.558 (inactive) in assay [13]; -1.01 (inactive) in [14].
